Values joined by “and” are separate entries in the source; they are usually repeats but may differ in a detail not shown here. Equal values may be shown once. More than one record can exist for a structure, and the calls need not agree. Active and inactive are the calls of the source. How the source made its calls: active means hit-call score of the fitted dose curve at least 0.9, where 1 is the maximum; inactive means score below 0.9.
How the values were obtained:
[1] = CCTE_Shafer_MEA_acute_burst_number: CCTE's Neural Acute Assay for Single-Electrode Bursts, Shafer Lab (AID 2284013)
Procedure, shortened: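 Primary rat cortical neurons on 16-electrode MEA wells, treated on DIV 13 or 15 with compound at 0.03-40 uM. Single-electrode burst count from 40-min recordings at 37 C before and after exposure; percent change from baseline per well, DMSO negative control.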

[2] = CCTE_Shafer_MEA_acute_burst_duration_mean: CCTE's Neural Acute Assay for Mean Burst Duration, Shafer Lab (AID 2284014);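 further: hits are decreases in mean burst duration relative to DMSO controls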
Procedure, shortened: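 Rat primary cortical neurons on 48-well MEA, treated at DIV 13 or 15 with 0.03-40 uM in at least 3 wells. Value is percent change in mean burst duration, comparing 40 min recordings at 37 C before and during exposure.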

[3] = CCTE_Shafer_MEA_acute_per_burst_spike_number_mean: CCTE's Neural Acute Assay for Average Number of Spikes Per Burst, Shafer Lab (AID 2284015);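 further: hits are decreases in mean spikes per burst versus baseline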
Procedure, shortened: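 We recorded spontaneous network firing of rat cortical neurons for 40 min before and 40 min during exposure to compound at 0.03-40 uM, at 37 C. Spikes were detected adaptively at 8x rms noise, and the change in average spikes per burst was fitted against DMSO.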

[4] = CCTE_Shafer_MEA_acute_interburst_interval_mean: CCTE's Neural Acute Assay for Mean Interburst Interval, Shafer Lab (AID 2284016);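 further: percent change of mean interburst interval versus each well's own pre-dose baseline; curves fitted for decrease in interburst interval relative to DMSO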
Procedure, shortened: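 MEA recording of spontaneous network bursting in primary rat cortical cultures; mean interburst interval was compared before and after a 40-min compound exposure (0.03-40 uM) and expressed as percent change, relative to DMSO.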

[5] = CCTE_Shafer_MEA_acute_burst_percentage_std: CCTE's Neural Acute Assay for Standard Deviation of Burst Percentage, Shafer Lab (AID 2284018);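 further: fitted in the negative direction so actives lower burst percentage SD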
Procedure, shortened: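 Rat primary cortical neurons on 48-well MEAs, DIV 13 or 15, 37 C. 40-min baseline then 40-min recording with compound (0.03-40 uM); well-level SD of per-electrode burst spike percentage, expressed as percent change from baseline.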

[6] = CCTE_Shafer_MEA_acute_per_network_burst_spike_number_mean: CCTE's Neural Acute Assay for Average Number of Spikes in a Network Burst, Shafer Lab (AID 2284019);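 on AC50: curve fitted for loss of signal so actives reduce spikes per network burst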
Procedure, shortened: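 Rat primary cortical neurons on 48-well MEA at DIV 13 or 15, 37 C; compounds 0.03-40 uM, at least three wells each. 40-min baseline then 40-min exposure recording; percent change in mean spikes per network burst.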

[7] = CCTE_Shafer_MEA_acute_per_network_burst_spike_number_std: CCTE's Neural Acute Assay for Standard Deviation of Number of Spikes in a Network Burst, Shafer Lab (AID 2284020);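 further: fitted for decrease in spike-number SD versus DMSO so actives lower it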
Procedure, shortened: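 Rat primary cortical neurons on 48-well MEA (16 electrodes/well), treated DIV 13 or 15 at 0.03-40 uM, ≥3 wells per compound. 40 min recordings at 37 C before and after dosing; value is percent change in network-burst spike-number SD, negative direction vs DMSO.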

[8] = CCTE_Shafer_MEA_acute_per_network_burst_electrodes_number_mean: CCTE's Neural Acute Assay for Mean Number of Electrodes in a Network Burst, Shafer Lab (AID 2284021);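 further: curves fitted for decreases only so hits reduce electrodes per burst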
Procedure, shortened: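 Rat primary cortical neurons on 16-electrode MEA wells were recorded 40 min at baseline on DIV 13 or 15, then 40 min after compound (0.03-40 uM), at 37 C. Value is percent change per well, fitted in loss direction versus DMSO.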

[9] = CCTE_Shafer_MEA_acute_network_burst_percentage: CCTE's Neural Acute Assay for Percentage of Network Bursts, Shafer Lab (AID 2284022);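 further: curves fitted for loss so actives lower network burst percentage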
Procedure, shortened: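 Primary rat cortical neurons on 16-electrode MEA wells, treated on DIV 13 or 15 with compound (0.03-40 uM); 40-min baseline and 40-min post-exposure recordings at 37 C. Value is percent change in spikes within network bursts versus baseline, DMSO negative control.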

[10] = CCTE_Shafer_MEA_acute_cross_correlation_area: CCTE's Neural Acute Assay for Area of Cross Correlation, Shafer Lab (AID 2284024);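 further: area under pooled inter-electrode spike cross-correlation near zero lag as percent change from own baseline; curves fitted for loss of cross-correlation area so actives lower synchrony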
Procedure, shortened: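 Primary rat cortical neurons on 48-well MEA plates (16 electrodes/well) were recorded 40 min at baseline on DIV 13 or 15, then 40 min with compound (0.03-40 uM) at 37 C; cross-correlation area expressed as percent change from baseline.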

SMILES	outcome [1]	outcome [2]	outcome [3]	outcome [4]	outcome [5]	outcome [6]	AC50 [7]	AC50 [8]	AC50 [9]	outcome [10]	AC50 [1]	AC50 [2]	AC50 [3]	AC50 [5]	AC50 [6]	AC50 [10]	AC50 [4]	outcome [7]	outcome [8]	outcome [9]
CC(C)OC(=O)Nc1cccc(Cl)c1	inactive	inactive	inactive	inactive	inactive	inactive	25.2 µM (active)	20 µM (active)	20 µM (active)	inactive	–	–	–	–	–	–	–	–	–	–
CC1(C)C(C=C(Cl)Cl)C1C(=O)OC(C#N)c1ccc(F)c(Oc2ccccc2)c1 (centres undefined)	inactive	inactive	inactive	inactive	inactive	–	81.2 nM (active) and 622 nM (active)	66.4 nM (active) and 796 nM (active)	171 nM (active) and 612 nM (active)	–	173 nM (active)	1660 nM (active)	0.574 µM (active)	5280 nM (active)	54.4 nM (active) and 609 nM (active)	20.3 nM (active) and 102 nM (active)	–	–	–	–
CC(C)N(C(=O)COc1nnc(C(F)(F)F)s1)c1ccc(F)cc1	inactive	inactive	inactive	inactive	inactive	inactive	1.32 µM (active)	–	5 µM (active)	inactive	–	–	1.36 µM (active)	3550 nM (active)	–	–	31900 nM (active)	inactive	inactive	inactive
Oc1ccc(Cl)cc1Cc1ccccc1	–	inactive	inactive	inactive	–	–	–	8.31 µM (active)	5.05 µM (active)	–	814 nM (active)	–	–	8330 nM (active)	1.57 µM (active)	457 nM (active)	–	inactive	–	–
O=S1OCC2C(CO1)C1(Cl)C(Cl)=C(Cl)C2(Cl)C1(Cl)Cl (centres undefined)	inactive	inactive	–	inactive	inactive	–	0.348 µM (active)	0.177 µM (active)	24.4 µM (active)	inactive	–	269 nM (active)	223 nM (active) and 58.3 nM (active)	102 nM (active)	230 nM (active) and 56 nM (active)	50.2 nM (active)	–	inactive	inactive	inactive
ClC1C(Cl)C(Cl)C(Cl)C(Cl)C1Cl (centres undefined)	inactive	–	–	inactive	inactive	–	–	1.1 µM (active)	–	–	–	20000 nM (active)	1.62 µM (active)	–	1.23 µM (active)	9690 nM (active)	–	inactive	–	–
CCCN(CCOc1c(Cl)cc(Cl)cc1Cl)C(=O)n1ccnc1	–	–	–	inactive	inactive	–	32.6 µM (active)	–	–	inactive	1560 nM (active)	29500 nM (active)	33.1 µM (active)	–	33.6 µM (active)	–	–	–	inactive	inactive
O=[N+]([O-])/N=C1\NCCN1Cc1ccc(Cl)nc1	inactive	inactive	inactive	inactive	inactive	inactive	–	–	–	inactive	–	–	–	–	–	–	–	inactive	inactive	inactive
Oc1cc(Cl)ccc1Oc1ccc(Cl)cc1Cl	–	inactive	inactive	–	inactive	inactive	–	–	5 µM (active)	inactive	1290 nM (active)	–	–	–	–	–	1200 nM (active)	inactive	inactive	–
N#Cc1c(Cl)c(Cl)c(Cl)c(C#N)c1Cl	inactive	inactive	inactive	inactive	inactive	inactive	–	–	7.17 µM (active)	inactive	–	–	–	–	–	–	–	inactive	inactive	–
N#CN	inactive	inactive	inactive	inactive	inactive	inactive	–	–	–	inactive	–	–	–	–	–	–	–	inactive	inactive	inactive

From PubChem BioAssay (EPA / NIEHS)
